CHO-K1 Ca antag: M1 antagonist counterscreen hit in parental CHO-K1 cells | inhibition, % at 3 µM | 360,000 compounds, 0.6% hits | ATP-induced calcium, Fluo-8 fluorescence;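 active = inhibition above a per-plate cutoff, the plate's mean sample inhibition plus 3 SD, cut at about 24% in these data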;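 also: 0% = DMSO plus EC80 ATP and 100% = DMSO alone without ATP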
M1 antag: blocks human M1 muscarinic receptor | CHO-K1 hM1, Fluo-8 calcium fluorescence, ACh EC80 antagonist | inhibition, % at 3 µM | 360,000 compounds, 1.3% hits;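 active = percent inhibition above its own plate's cutoff, namely the mean of that plate's compound wells plus 3 SD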;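 also: peak over basal fluorescence ratio during 140 s after agonist addition; 0% = ACh EC80 plus DMSO and 100% = DMSO alone without agonist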
Target sequence (P11229 whole entry, looked up): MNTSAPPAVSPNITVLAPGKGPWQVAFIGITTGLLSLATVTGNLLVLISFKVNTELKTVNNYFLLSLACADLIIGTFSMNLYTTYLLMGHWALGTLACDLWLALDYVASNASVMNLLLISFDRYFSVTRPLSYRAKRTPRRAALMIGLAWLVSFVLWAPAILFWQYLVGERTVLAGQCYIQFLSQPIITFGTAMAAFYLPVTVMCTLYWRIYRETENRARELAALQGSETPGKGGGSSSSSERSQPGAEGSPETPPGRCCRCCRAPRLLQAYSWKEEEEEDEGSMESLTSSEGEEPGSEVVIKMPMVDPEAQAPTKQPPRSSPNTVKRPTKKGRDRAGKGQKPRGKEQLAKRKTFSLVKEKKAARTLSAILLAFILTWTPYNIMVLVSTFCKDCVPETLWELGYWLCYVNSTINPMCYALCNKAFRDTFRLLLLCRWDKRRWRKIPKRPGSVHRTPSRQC
M1 ag: agonists of human M1 muscarinic receptor. P11229. CHO-K1 hM1, Fluo-8 calcium fluorescence, agonist mode; 0% DMSO, 100% acetylcholine EC100. activation, % at 3 µM. 360,000 compounds, 0.33% hits;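 active = activation above the run's mean compound activation plus 3 SD, cut at about 16% in these data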;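 also: peak over basal fluorescence ratio within a 140 s kinetic read after compound addition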
CHO-K1 Ca PAM: nonselective activator or artifact in parental CHO-K1 calcium assay; AID 602247; ATP EC20, Fluo-8 calcium fluorescence; 0% at ATP EC20, 100% at ATP max; 360,000 compounds, 0.02% hits; activation, % at 3 µM;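 active = activation above the run cutoff, the mean activation of all test compounds plus 3 SD, cut at about 40% in these data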;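 also: peak over basal fluorescence ratio in a 140 s read after ATP addition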
CHO-K1 Ca ag: nonselective activator or artifact in parental CHO-K1 cells; Fluo-8 calcium fluorescence; scaled to maximal ATP response, vehicle zero; activation, % at 3 µM; 360,000 compounds, 0.48% hits; in the data active = activation above about 15%;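 also: untransfected CHO-K1 host cells lacking M1 receptor as counterscreen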
CHRM1 PAM: human CHRM1 positive allosteric modulation; CHO-K1 hM1, Fluo-8 calcium fluorescence, ACh EC20; 0% = ACh EC20, 100% = maximal ACh; activation, % at 3 µM; 360,000 compounds, 0.088% hits; in the data active = activation above about 19%, passing the limit was not always enough
* hit, by the source's call. The list is not random: actives were taken first. Their share in the collection is about 2.3%.

How did COC(=O)CNC(=O)c1ccccc1C do in these assays?
CHO-K1 Ca antag: 26*; M1 antag: 10; M1 ag: -2; CHO-K1 Ca PAM: -7; CHO-K1 Ca ag: 0; CHRM1 PAM: -5

What do the screens show for `Brc1ccccc1OCCCCCN1CCOCC1`?
CHO-K1 Ca antag: -13; M1 antag: 24; M1 ag: -3; CHO-K1 Ca PAM: 19; CHO-K1 Ca ag: 1; CHRM1 PAM: -12

Results for Cc1ccc(C2=C(c3ccc([N+](=O)[O-])cc3)C(=O)OC2)cc1C ?
CHO-K1 Ca antag: -11; M1 antag: 4; M1 ag: -12; CHO-K1 Ca PAM: -4; CHO-K1 Ca ag: 0; CHRM1 PAM: -3

How did O=[N+]([O-])/C=C/c1cn(Cc2ccccc2)c2ccccc12 do in these assays?
CHO-K1 Ca antag: -5; M1 antag: -1; M1 ag: 1; CHO-K1 Ca PAM: 16; CHO-K1 Ca ag: 0; CHRM1 PAM: 10

What do the screens show for `Cc1ccc(C)c(OCCC(=O)OCC(=O)NCc2ccccc2)c1`?
CHO-K1 Ca antag: 0; M1 antag: -10; M1 ag: -2; CHO-K1 Ca PAM: -8; CHO-K1 Ca ag: 0; CHRM1 PAM: 10

Results for CC(C)(C)OC(=O)CNC(=O)c1[nH]cnc1C(=O)NCCCCCNC(=O)OC(C)(C)C ?
CHO-K1 Ca antag: -5; M1 antag: 30; M1 ag: -1; CHO-K1 Ca PAM: -2; CHO-K1 Ca ag: 17*; CHRM1 PAM: -21

How did CC(C)c1nc(SCC(=O)Nc2c[nH]c(=O)[nH]c2=O)c2cnn(-c3ccccc3)c2n1 do in these assays?
CHO-K1 Ca antag: 41*; M1 antag: 7; M1 ag: -4; CHO-K1 Ca PAM: 3; CHO-K1 Ca ag: -1; CHRM1 PAM: 3

Results for Cc1cc(NC(=O)CSc2nnc(-c3cccc(Cl)c3)o2)no1 ?
CHO-K1 Ca antag: 12; M1 antag: -3; M1 ag: 0; CHO-K1 Ca PAM: -16; CHO-K1 Ca ag: 1; CHRM1 PAM: 4

Results for Cc1cc2ncn(CCC(=O)NC3CCCC3)c2cc1C ?
CHO-K1 Ca antag: 9; M1 antag: 16; M1 ag: -5; CHO-K1 Ca PAM: 5; CHO-K1 Ca ag: 19*; CHRM1 PAM: -5

How did CC(C)COC(=O)N(C)C[C@H]1OCc2cnnn2CCCC(=O)N([C@H](C)CO)C[C@@H]1C do in these assays?
CHO-K1 Ca antag: -2; M1 antag: -2; M1 ag: -4; CHO-K1 Ca PAM: 12; CHO-K1 Ca ag: 1; CHRM1 PAM: 1

How did CCN1CCN(c2ncnc3scc(-c4ccc(C)c(C)c4)c23)CC1 do in these assays?
CHO-K1 Ca antag: -3; M1 antag: 85*; M1 ag: -11; CHO-K1 Ca PAM: -6; CHO-K1 Ca ag: 0; CHRM1 PAM: -32

How did CCOC(=O)C1=C(COC(=O)COc2ccc(OCC)cc2)NC(=O)NC1C (centres undefined) do in these assays?
CHO-K1 Ca antag: -9; M1 antag: -14; M1 ag: 2; CHO-K1 Ca PAM: 14; CHO-K1 Ca ag: 6; CHRM1 PAM: 10

Results for COc1ccc(COc2cc(-c3cccc(OC)c3)nc3ccc(NC(=O)c4ccc(N(C)C)cc4)cc23)cc1 ?
CHO-K1 Ca antag: 1; M1 antag: 40*; M1 ag: -6; CHO-K1 Ca PAM: -6; CHO-K1 Ca ag: 0; CHRM1 PAM: -23

How did C[C@@H]1CN([C@@H](C)CO)C(=O)Cc2cc(NC(=O)Nc3ccc4c(c3)OCO4)ccc2O[C@@H]1CN(C)C(=O)NC1CCCCC1 do in these assays?
CHO-K1 Ca antag: -11; M1 antag: -17; M1 ag: -1; CHO-K1 Ca PAM: -3; CHO-K1 Ca ag: 0; CHRM1 PAM: 7

How did COc1ccccc1NC(=O)N1CCc2[nH]c3ccc(Cl)cc3c2C1 do in these assays?
CHO-K1 Ca antag: -7; M1 antag: -4; M1 ag: 22*; CHO-K1 Ca PAM: 13; CHO-K1 Ca ag: 0; CHRM1 PAM: -1

What do the screens show for `COc1ccccc1C(=O)NNC(=S)NC(=O)c1sc2ccccc2c1Cl`?
CHO-K1 Ca antag: -3; M1 antag: 0; M1 ag: 22*; CHO-K1 Ca PAM: 16; CHO-K1 Ca ag: 12; CHRM1 PAM: -5

What do the screens show for `Cc1ccccc1C1c2[nH]c3ccccc3c2C[C@H]2C(=O)N(c3ccccc3C(=O)NCCCN3CCOCC3)C(=O)N12` (some centres undefined)?
CHO-K1 Ca antag: 4; M1 antag: 8; M1 ag: -6; CHO-K1 Ca PAM: -6; CHO-K1 Ca ag: 5; CHRM1 PAM: -9

How did COc1cc(NC(=O)c2cc3cccc(OC)c3o2)cc(C(=O)Nc2cccc(C(F)(F)F)c2)c1 do in these assays?
CHO-K1 Ca antag: 2; M1 antag: 14; M1 ag: -2; CHO-K1 Ca PAM: 4; CHO-K1 Ca ag: 1; CHRM1 PAM: -7

How did O=C(O)CCCn1cc(NC(=O)c2c(F)cccc2F)cn1 do in these assays?
CHO-K1 Ca antag: 15; M1 antag: 5; M1 ag: -6; CHO-K1 Ca PAM: -4; CHO-K1 Ca ag: 16*; CHRM1 PAM: -1

How did COc1ccc(C2(C)NC(=O)N(CC(=O)c3cc(C)n(C4CC4)c3C)C2=O)cc1 (centres undefined) do in these assays?
CHO-K1 Ca antag: 4; M1 antag: 0; M1 ag: 40*; CHO-K1 Ca PAM: 4; CHO-K1 Ca ag: 30*; CHRM1 PAM: 5

Results for O=C(Nc1ccc(Cl)cc1)Nc1ccc2c(c1)OCO2 ?
CHO-K1 Ca antag: 8; M1 antag: 36*; M1 ag: 2; CHO-K1 Ca PAM: -11; CHO-K1 Ca ag: 13; CHRM1 PAM: -14

How did COc1ccc(C(CNC(=O)c2ccc(Cl)c(S(=O)(=O)N3CCCC3)c2)N2CCCC2)cc1 (centres undefined) do in these assays?
CHO-K1 Ca antag: -12; M1 antag: -5; M1 ag: -8; CHO-K1 Ca PAM: 7; CHO-K1 Ca ag: 0; CHRM1 PAM: 4

Results for Cn1c(SCC(=O)Nc2ccccc2)nc2c([nH]c3ccccc32)c1=O ?
CHO-K1 Ca antag: 10; M1 antag: 35*; M1 ag: -13; CHO-K1 Ca PAM: 2; CHO-K1 Ca ag: 1; CHRM1 PAM: -26

Results for COc1cc(OC)cc(-c2cc3nc(C)c(CCC(=O)O)c(C)n3n2)c1 ?
CHO-K1 Ca antag: 39*; M1 antag: -8; M1 ag: 2; CHO-K1 Ca PAM: -10; CHO-K1 Ca ag: 0; CHRM1 PAM: 5

Results for C[C@H](CO)N1C[C@H](C)[C@@H](CN(C)S(=O)(=O)c2ccccc2)Oc2ccc(NC(=O)C3CCCCC3)cc2C1=O ?
CHO-K1 Ca antag: -6; M1 antag: 7; M1 ag: -11; CHO-K1 Ca PAM: 5; CHO-K1 Ca ag: 0; CHRM1 PAM: -8

What do the screens show for `COC(=O)c1cc(=O)nc(NN=C2c3ccccc3-c3ccccc32)s1`?
CHO-K1 Ca antag: 4; M1 antag: -5; M1 ag: 6; CHO-K1 Ca PAM: 4; CHO-K1 Ca ag: 2; CHRM1 PAM: 1

How did CN(C)CCCn1c(SCC(=O)N2c3ccccc3Sc3ccccc32)nc2ccccc2c1=O do in these assays?
CHO-K1 Ca antag: -11; M1 antag: 39*; M1 ag: -15; CHO-K1 Ca PAM: 31; CHO-K1 Ca ag: 0; CHRM1 PAM: -27

Bioassay records as filed in PubChem BioAssay.
